Assay outcomes (PubChem)
Hits are enriched below; roughly 6.8% of the tested compounds scored in any of these assays.
Spn DPM-DC inh – inhibitors of Streptococcus pneumoniae diphosphomevalonate decarboxylase | AID 556 | calls only at 10 µM | purified DPM-DC, PK/LDH coupled NADH fluorescence | hit rate 0.49% among 65,000;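 active means the 320 compounds with the highest percent inhibition in the single-dose primary screen, excluding strongly autofluorescent ones, cut at about 32% in these data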;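 further: kinetic rate of NADH fluorescence loss reporting ADP formed by the decarboxylase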
NADH enzymes – inhibition of NAD/NADH coupling enzymes, library profiling. coupled PK/LDH NADH assays, four targets. IC50, µM (titrated, usually from 10 µM). hit rate 0.02% among 65,000. AID 774;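 active means single-dose screening hits from any of four coupled enzyme assays that gave an IC50 when retested across doses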;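 further: the DPM-DC format reads NADH fluorescence rather than 340 nm absorbance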
Fluor 339 460 – intrinsic fluorescence of library compounds, ex339/em460 – biochemical, MLSMR library, data from DPM-DC assay, artefact control, profiling panel | compound autofluorescence, ex339/em460 nm, NADH buffer; active compounds read high; 1 = no-compound wells, NADH background | fluorescence fold increase at 10 µM | hit rate 5.5% among 65,000 | AID 709;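 active means at 10 µM, mean starting fluorescence two-fold or more over control wells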;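 further: signal is the first read of a kinetic run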
MK inhibit – inhibitors of Streptococcus pneumoniae mevalonate kinase; purified MK, PK/LDH-coupled NADH absorbance 340 nm; inhibition, % at 10 µM; hit rate 0.48% among 65,000;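 active means ranked among the strongest by inhibition in the single 10 µM screen, a fixed top-ranked set picked for dose follow-up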
Spn PMK inh – inhibitors of Streptococcus pneumoniae phosphomevalonate kinase; purified PMK, PK/LDH-coupled NADH absorbance 340 nm; hit rate 0.49% among 65,000; AID 539; inhibition, % at 10 µM;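 active means top-ranked compounds by inhibition in the single 10 µM screen, taking a fixed number of the strongest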
Abs 340nm – compounds absorbing at 340 nm | compound absorbance at 340 nm, fold over control | fold change at 10 µM | 65,000 tested, under 10 active;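 active means at 10 µM dose, initial 340 nm absorbance at least 2 fold that of control wells; inactive means change under 2 fold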;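 further: initial absorbance extrapolated from kinetic A340 decline of NADH oxidation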
Of the large screens only hits and unclear results are named; the others gave an inactive call.

CCOC(=O)c1[nH]c2ccc(C)cc2c1NC(=O)CN1CCCCC1	none
Cc1nnc(C)c2c(C)n(C(C)c3ccccc3)c(C)c12 (stereo not given)	Fluor 339 460 2.11
COc1ccc2[nH]c(=O)c(CN(CCN3CCCC3)C(=O)Nc3ccccc3Cl)cc2c1	Fluor 339 460 3.2
Cn1c(=O)c2c(nc(CN3CCN(C(=O)c4ccco4)CC3)n2Cc2ccc(Cl)cc2)n(C)c1=O	none
CCOC(=O)c1sc(C)c2c1NC(C)(c1cccs1)NC2=O (stereo not given)	Fluor 339 460 2.97 (not shown: Spn DPM-DC inh)
COc1ccc(-n2nc(C(=O)NCC(=O)NCc3ccco3)c3ccccc3c2=O)cc1	none
O=C(Nc1ccc2oc(-c3ccccc3)nc2c1)c1cccnc1	none
CCN(CC)c1ncc(C)c(=O)[nH]1	none
COC(=O)Cn1c(=NC(=O)CSC(C)=O)sc2ccccc21	Spn DPM-DC inh active
COC(=O)COc1ccc(S(=O)(=O)Nc2ccc(NC(C)=O)cc2)cc1C	none
Cc1cc(=O)[nH]c2c(C)c(Cl)ccc12	none
Cc1ccc(-c2nc3cc(NC(=O)C(C)C)ccc3o2)cc1	Fluor 339 460 2.46 (not shown: Spn DPM-DC inh)
Cc1ccc(CNC(=O)CN(C)S(=O)(=O)c2cccc3cccnc23)cc1	none
COc1ccc2[nH]c(=O)c(CN(C(=O)NC3CCCCC3)C3CCCC3)cc2c1	Fluor 339 460 2.5
COc1ccc(CNC(=O)c2ccc(=O)oc2)cc1OC	none
Cc1c(-c2ccccc2)nc(N)c(C#N)c1-c1ccco1	Fluor 339 460 2.6
CCOC(=O)c1ccc(-c2c(C(=O)OCC)oc3cc(O)c(CC)cc3c2=O)o1	none
CCOC(=O)c1nnn(CC(=O)Nc2ccccc2OC)c1C(=O)OCC	none
CCCN1CCN(C(c2cc3cc(OCC)ccc3[nH]c2=O)c2nnnn2C2CCCCC2)CC1 (stereo not given)	Fluor 339 460 4.3 (not shown: Spn DPM-DC inh)
Cc1cccc(-n2c(CCCN3C(=O)c4ccccc4C3=O)nc3ccccc3c2=O)n1	none
COc1cc2cc(C(c3nnnn3C3CCCC3)N3CCCCCC3)c(=O)[nH]c2cc1OC (stereo not given)	none
COc1ccccc1-c1c(C)nn2c(NCCN3CCCC3)cc(C)nc12	none
CCn1cc(C(=O)NCCC2=CCCCC2)c(=O)c2cc(S(=O)(=O)N(C)C)ccc21	none
COC(=O)c1[nH]c2ccc(C)cc2c1NC(=O)C(C)N1CCN(C2CCCCC2)CC1 (stereo not given)	Fluor 339 460 3.5 (not shown: Spn DPM-DC inh)
Cc1csc(NC(=O)CSc2nnc(-c3ccncc3)o2)n1	none
CCOC(=O)C1=C(N)OC2=C(C(=O)CCC2)C1c1ccc(C)s1 (stereo not given)	Spn PMK inh 37
O=C(c1cnsn1)N1CCN(c2ccccn2)CC1	none
Cc1nc2oc3c(NCc4ccccn4)ncnc3c2c2c1COC(C)(C)C2	Spn DPM-DC inh active
COc1ccc(-n2nc3cc(C)c(NC(=O)C(C)C)cc3n2)cc1	Fluor 339 460 5.1 (not shown: Spn DPM-DC inh)
O=C(c1c(F)cccc1F)N(Cc1ccccn1)C1CCCC1	none
CCC(C)C(=O)Nc1cc(C(=O)OC)cc(C(=O)OC)c1 (stereo not given)	none
COc1ccc(Oc2coc3c(CN(C)C)c(O)ccc3c2=O)cc1	Fluor 339 460 2.3 (not shown: Spn DPM-DC inh)
COc1ccc(OC)c(-c2cc(C(=O)Nc3cccc(Cl)c3)no2)c1	Fluor 339 460 4.34 (not shown: Spn DPM-DC inh)
c1csc(-c2ccc3ccccc3n2)c1	Fluor 339 460 2.6
COC(=O)Nc1nnc(-c2ccccc2Cl)s1	Fluor 339 460 2.9
CC(C)c1nc(=S)n(-c2ccccc2)[nH]1	MK inhibit 44
c1ccc(-c2nc3cc(Oc4ccc5oc(-c6ccccn6)nc5c4)ccc3o2)nc1	none
COC(=O)c1[nH]c2ccc(C)cc2c1NC(=O)CN1CCC(C)CC1	none
O=C(C1CCCCC1)N1CCC(c2nc3c(nnn3Cc3ccccc3Cl)c(=O)[nH]2)CC1	Spn DPM-DC inh active
CC(NC(=O)OC(C)(C)C)C(=O)Oc1ccc2ccc(=O)oc2c1 (stereo not given)	Fluor 339 460 2.3 (not shown: Spn DPM-DC inh)
CCOC(=O)c1ccccc1NC1CC(=O)N(c2ccccc2C)C1=O (stereo not given)	Fluor 339 460 3.3 (not shown: Spn DPM-DC inh)
COc1ccc(CCNc2oc(COc3ccccc3F)nc2C#N)cc1OC	none
COCC(=O)N(Cc1cc2cc(OC)ccc2[nH]c1=O)c1ccc(C)cc1	Fluor 339 460 2.1 (not shown: Spn DPM-DC inh)
